# Screen size: about 300,000 compounds; about 37,000 (12%) were called active. Rule as the data show it: active = max response mostly above about 13% (no sharp cut-off); inactive = mostly below about 14%. For the sample, actives were picked, then their nearest neighbours and some compounds at random.
# Assay: Cycloheximide Counterscreen for Small Molecule Inhibitors of Shiga Toxin; also: read at 38.3 µM for the half of the compounds with a filed dose; 0% is about no effect
# Conditions: cell reporter, cycloheximide protein synthesis inhibition counterscreen; hits give high values
row,SMILES,max response
1,CCOC(=O)NNc1cc(C(F)(F)F)ccn1,-0.89% (inactive)
2,CN1C2CCC1CC(NC(=O)c1ccc([N+](=O)[O-])cc1)C2 (centres undefined),-3.99% (inactive)
3,C/C(=N\NC(=O)Cc1ccc(F)cc1)c1ccc(F)cc1,-1.95% (inactive)
4,CCOC(=O)c1c(NC(=O)C(C)Sc2c[nH]c3ccccc23)sc2c1CCC2 (centres undefined),-0.942% (inactive)
5,COc1cccc(C(=O)NNS(=O)(=O)c2ccc(F)cc2)c1,11.3% (inactive)
6,NS(=O)(=O)c1ccc(CCNc2nc(C(F)(F)F)nc3ccccc23)cc1,-0.703% (inactive)
7,CCC(=O)NC(=Nc1nc2ccccc2s1)NC(=O)CC,28.7% (active)
8,CC(=NCc1ccc2c(c1)OCO2)C1=C(O)c2ccccc2C1=O,14.2% (active)
9,Cc1nc(N2CCCCC2)sc1C=O,-2.42% (inactive)
10,CCOCCCNC(=O)c1cn(CC(C)C)c(=O)c2c1c1ccccc1n2C,1.59% (inactive)
11,CCCCC(=O)Nc1nnc(S(=O)(=O)N(C)Cc2ccco2)s1,12% (inactive)
12,O=C(COC(=O)/C=C/c1cn(-c2ccccc2)nc1-c1cccnc1)Nc1ccc(Cl)cc1Cl,3.3% (inactive)
13,CN(C)c1ccnc2sc(C(=O)c3ccccc3)c(N)c12,57.9% (active)
14,CCC(=O)c1cc2c(cc1NC(=O)c1cccs1)OCCO2,-4.08% (inactive)
15,COc1ccc(CCNC(=O)CCCCCNC(=O)N2CCn3c2nc2ccccc23)cc1OC,-1.5% (inactive)
16,COc1ccccc1N1CCN(/N=C/c2ccc(O)cc2O)CC1,20% (active)
17,CCCOc1ccc(Cc2c(Cl)nc(SC)nc2NC)cc1,-0.737% (inactive)
18,N#CCSc1nc2ccc(N3CCOCC3)cc2c(=O)n1CCc1ccccc1,10.2% (inactive)
19,Cc1ccc2nc(-c3ccncc3)cc(C(=O)Nc3ccc(OC(F)F)cc3)c2c1,-4.25% (inactive)
20,Cc1ccc(NS(=O)(=O)c2cc3c(cc2C)NC(=O)CO3)cc1,-3.17% (inactive)
21,CC1(C)NC(=O)N(CC(=O)Nc2cc(C(F)(F)F)cc(C(F)(F)F)c2)C1=O,-1.59% (inactive)
22,N#Cc1ccc(C2N=C(c3ccccc3)NO2)cc1 (centres undefined),50.7% (active)
23,O=c1c2sccc2nc(SCc2cc(=O)n3ccccc3n2)n1-c1ccc(Br)cc1,-4.5% (inactive)
24,CC(=O)c1cc(-c2ccccc2)n(CC(=O)NC2CCCCC2)c1C,-3.63% (inactive)

row,SMILES,max response
1,Cc1ccc(OCC(=O)Nc2ccccc2C(=O)NC2CC2)cc1C,-1.62% (inactive)
2,O=C(N/N=C/c1ccccn1)c1ccc(S(=O)(=O)N2CCCCCC2)cc1,73.8% (active)
3,NC(=O)C1CCN(Cc2nc3c(Br)cc(Br)cc3c(=O)[nH]2)CC1,4.18% (inactive)
4,CC(C(=O)NC1CCCCC1)N1C(=O)c2cccc3cccc1c23 (centres undefined),11.1% (inactive)
5,Cc1c(C(=O)NC(C)C2CC3CCC2C3)cccc1[N+](=O)[O-] (centres undefined),-3.79% (inactive)
6,COc1ccc(C2/C(=C(/O)c3ccc4c(c3)CC(C)O4)C(=O)C(=O)N2Cc2ccncc2)cc1 (centres undefined),-3.17% (inactive)
7,COc1ccc(NC(=O)ON=C2c3ccccc3-c3ccccc32)cc1,36.1% (active)
8,O=C(NCc1cccnc1)C(=O)Nc1nc(-c2ccccc2)cs1,39.9% (active)
9,O=C1C(=O)N(CCN2CCOCC2)C(c2cccc(Cl)c2)/C1=C(/O)c1ccc2c(c1)OCO2 (centres undefined),1.71% (inactive)
10,Cc1nc(Cl)cc(N/N=C/c2ccccc2)n1,9.02% (active)
11,CCOC(OCC)c1ccc(/C=C\c2nccc(N)n2)cc1,38.5% (active)
12,CC(C)NC(=O)C(=O)N/N=C/c1ccco1,6.82% (inactive)
13,Cc1ccc(C)c(NC(=O)CCC(=O)NNC(=O)c2cccs2)c1,5.25% (inactive)
14,Cc1ccc(CN2CCCOCCS2(=O)=O)cc1,0.911% (inactive)
15,CCOC(OCC)OCC,6.84% (inactive)
16,CCn1c2ccccc2c2cc(NC(=O)Nc3ccc([N+](=O)[O-])cc3C)ccc21,1.99% (inactive)
17,COc1ccc(C(=O)NCc2nnc(SCC(=O)Nc3cccc(OC)c3)o2)cc1,-4.63% (inactive)
18,COCCNC(=S)N/N=C/c1c(C)[nH]c2ccccc12,8.43% (inactive)
19,COc1ccc(C(=O)Nc2ccc3c(c2)OCO3)cc1OC,57.2% (active)
20,NS(=O)(=O)c1ccc(CCNC(=O)c2nc(CS(=O)(=O)c3ccc(Cl)cc3)no2)cc1,-2.33% (inactive)
21,C[C@H](NC(=O)[C@@H]1Cc2ccccc2CN1C(=O)OC(C)(C)C)C(=O)NC1CCCC1,0.878% (inactive)
22,NC(=S)Nc1c(Cl)cccc1Cl,4.66% (inactive)
23,Cc1cccc(CSc2nnc(Cn3c(=O)sc4ccccc43)n2C)c1,-3.59% (inactive)
24,Cc1ccccc1NC(=O)c1ccc(COc2ccc3c(C)cc(=O)oc3c2)cc1,-0.998% (inactive)

row,SMILES,max response
1,O=C1N=C2SCCN2/C1=C\c1c(Cl)cccc1Cl,1.23% (inactive)
2,Cc1ccc2c(c1)c1ncn(Cc3ccc(F)cc3)c(=O)c1n2C,-2.24% (inactive)
3,CC(=O)NC(CC(=O)Nc1nc(-c2ccccc2)c(C(C)=O)s1)c1ccccc1 (centres undefined),-6.12% (inactive)
4,COC(=O)c1cc(OCC(=O)NC2CCCc3ccccc32)cc(C(=O)OC)c1 (centres undefined),1.41% (inactive)
5,Cc1ccc(Cl)cc1NC(=O)c1ccccn1,19.9% (active)
6,Cc1ncc(CC(=O)n2cc(C(=O)c3cc(Cl)ccc3O)cn2)s1,11.2% (inactive)
7,Cc1ccc(NN=C2C(=O)OC(C)(C)OC2=O)c(C)c1,52% (active)
8,Brc1cccc(-c2nnc3n2CCC3)c1,-1.45% (inactive)
9,CC(C)NC(=O)CSc1ccccc1C(=O)NCc1ccc2c(c1)OCO2,3.57% (inactive)
10,CC(=O)C1=C(O)C(=O)N(c2ccc(S(N)(=O)=O)cc2)C1c1ccccc1F (centres undefined),-0.999% (inactive)
11,CC(=O)Nc1ccc(S(=O)(=O)Nc2ccc(-c3ccc4nnc(C)n4n3)cc2)cc1,-1.66% (inactive)
12,Cc1ccc2cc3cc(C(=O)N4CCCCCC4)oc3nc2c1,43.7% (active)
13,O=C(Nc1ccc(N2CCCC2=O)cc1)c1cncc(Br)c1,1.75% (inactive)
14,CN(C)CCCN(C(=O)COc1ccccc1)c1nc2c(Cl)cccc2s1,-4.5% (inactive)
15,COc1cc(/C(=C/c2ccccc2)c2ccccc2)c2c(c1)oc1ccccc12,-1.79% (inactive)
16,COc1ccc(-c2nonc2NC(=O)c2oc3ccc(F)cc3c2C)cc1OC,4.29% (inactive)
17,Cc1cc(Cl)c(S(=O)(=O)Nc2ccc3c(c2)OCCO3)cc1OCC(N)=O,40.8% (active)
18,Cc1nn(-c2ccccn2)c2c1C(c1ccncc1)C1=C(CC(C)(C)CC1=O)N2 (centres undefined),-5.72% (inactive)
19,CC1CCC(N2CC(=O)N(Cc3ccc4c(c3)OCO4)C(c3ccc(F)cc3)C2=O)CC1 (centres undefined),-2.2% (inactive)
20,COc1c(O)ccc2c1CN1CCc3cc4c(cc3C1C2)OCO4 (centres undefined),-3.13% (inactive)
21,O=C(c1ccc(CS(=O)(=O)c2ccccc2)o1)N1CCN(c2ccccc2)CC1,-5.15% (inactive)
22,O=C(Nc1ccc(Sc2ccc(Br)cc2)cc1)c1ccco1,35.2% (active)
23,COc1ccc(CNC(=O)c2nnn(CC(=O)Nc3cc(C)cc(C)c3)c2N)cc1,-2.25% (inactive)
24,NC(=O)N/N=C\c1cccs1,5.02% (inactive)

row,SMILES,max response
1,C=CCNc1nc(N)c(C(=C(C#N)C#N)c2ccccc2)s1,1.38% (inactive)
2,COc1ccc(S(=O)(=O)NCCCCOc2ccc(Cl)cc2)cc1,-3.02% (inactive)
3,O=C(c1ccco1)N1CCN(Cc2cccc(C(F)(F)F)c2)CC1,-3.76% (inactive)
4,O=C(O)CCC(=O)O,7.04% (inactive)
5,CCCCC(=O)Nc1ccc2c(c1)OCCO2,36.8% (active)
6,CC(C)Cc1nnc(NC(=O)CN2C(=O)NC3(CCCCC3)C2=O)s1,-1.99% (inactive)
7,O=C(N/N=C/c1coc2ccccc2c1=O)c1cc2ccccc2o1,13.8% (inactive)
8,O=C(C/C(=N\NC(=O)c1ccccc1Br)C(F)(F)F)c1cccs1,-1.94% (inactive)
9,CO/N=C/CC(=O)c1ccc(OC)cc1,49.2% (active)
10,Cc1ccc(C)c(NS(=O)(=O)c2c(C)[nH]c(C)c2C(=O)N2CCCCC2)c1,-4.94% (inactive)
11,Cc1cc(C)nc(N/N=C/c2ccncc2)n1,0.636% (inactive)
12,CCOC(=O)c1ccc(NC(=O)CCn2c(=O)oc3ccccc32)cc1,9.25% (inactive)
13,COC(=O)CC1=NN(c2ccccc2)C(=O)C1,-2% (inactive)
14,Cn1nnnc1-c1cc(Cl)cc(Cl)c1,1.2% (inactive)
15,O=C(Cn1c(=O)sc2ccccc21)Nc1ccc2c(c1)OCCO2,-0.826% (inactive)
16,c1cc(-c2nn[nH]n2)ccc1CN1CCCCC1,-1.37% (inactive)
17,Cc1ccc(-c2noc(CSc3nnnn3-c3ccccc3)n2)cc1,17.8% (active)
18,CCCn1nc(C(=O)Nc2ccc3nc(C)sc3c2)c2ccccc2c1=O,2.94% (inactive)
19,O=C(c1ccc(N2CCOCC2)c([N+](=O)[O-])c1)N1CCN(S(=O)(=O)c2cccs2)CC1,-2% (inactive)
20,COc1ccc(C(=O)Nc2nc(-c3ccc(S(=O)(=O)N4CCOCC4)cc3)cs2)cc1,0.36% (inactive)
21,C/C(=N\c1nc2ccccc2n1C)c1cc(Cl)ccc1O,-3.14% (inactive)
22,CCOc1c(Cl)cc(/C=N/O)cc1OC,5.27% (inactive)
